From PubChem BioAssay
HT1080-NT tox – qHTS for induction of synthetic lethality in tumor cells producing 2HG: qHTS for the HT-1080-NT fibrosarcoma cell line. HT-1080-NT fibrosarcoma viability, CellTiter-Glo ATP luminescence, 48 h. Potency, µM (series often up to 46.1 µM), hits mostly cytotoxic. actives 1.6% (n = 360,000). AID 686970, 2013;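 note: NT is the 2HG producing partner of a matched IDH1 knockdown line; nearly all actives have a fitted effect of over 55% in size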
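HT-1080-NT fibrosarcoma cells (2HG-overproducing), 750 cells/well in RPMI with 5% FBS, dosed after 2 h and incubated 48 h at 37C. CellTiter-Glo luminescence normalized to DMSO and no-cell wells; concentration-response curves fitted and classed.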
TDP1 cell CPT – qHTS for Inhibitors of human tyrosyl-DNA phosphodiesterase 1 (TDP1): qHTS in cells in presence of CPT. chicken DT40 Tdp1-/-;hTDP1 cells + 20 nM CPT, ATP luminescence, 48 h. Potency, µM (titrated, usually from 46.2 µM), most hits filed as inhibitors. actives 12% (n = 420,000). AID 686979, 2013; note: nearly all actives have a fitted effect of over 55% in size
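Cell growth measured by CellTiter-Glo luminescence after a minimum 48 h, 37 C compound exposure with 20 nM CPT in Tdp1-knockout DT40 cells stably expressing hTDP1, seeded 400/well; qHTS titration format.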
DT40 TDP1 no CPT – qHTS for Inhibitors of human tyrosyl-DNA phosphodiesterase 1 (TDP1): qHTS in cells in absence of CPT | DT40 Tdp1-/- hTDP1 cells, no CPT, ATP luminescence, 48 h | Potency, µM (doses to about 46.2 µM), hits mostly inhibitors | actives 15% (n = 420,000); note: nearly all actives have a fitted effect of over 55% in size
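Growth of hTDP1-complemented DT40 Tdp1-knockout cells is measured by ATP luminescence after at least 48 hr compound exposure at 37 °C, with DMSO substituting for the 20 nM CPT used in the parallel screen.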
HT1080 IDH1KD tx – qHTS for induction of synthetic lethality in tumor cells producing 2HG: qHTS for the HT-1080-IDH1KD cell line. Potency, µM (highest dose often 46.1 µM), actives largely listed as cytotoxic. HT-1080 IDH1 knockdown viability, ATP luminescence, 48 h. actives 2% (n = 360,000). AID 686971, 2013
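IDH1KD HT-1080 cells, 750/well, RPMI + 5% FBS; compound pinned after 2 h settling; 48 h, 37 °C; CellTiter-Glo luminescence; % activity normalised to DMSO and no-cell wells; curves fitted, classed by r2 and efficacy.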
IL-1B inflam inh – qHTS for Inhibitors of Inflammasome Signaling: IL-1-beta AlphaLISA Primary Screen | THP-1 LPS/ATP IL-1B secretion, AlphaLISA, 16 h; hits give low values | activity change, % at 57.5 µM | actives 4.7% (n = 360,000) | AID 743279, 2014; in the data active = activity change below about -50%; inconclusive = mostly about -30% to -49%
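THP-1 cells pretreated 1 hr with compounds (up to 57.5 uM final), then stimulated with LPS (250 ng/mL final) plus ATP (1.25 mM final); secreted IL-1B measured by AlphaLISA after 16 hr, decreased signal indicating inhibition.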
uPA generation – qHTS for Inhibitors of Cell Surface uPA Generation | AID 540303, 2011 | actives 0.31% (n = 330,000) | Potency, µM (titrated, usually from 38.3 µM), most hits filed as inhibitors | cell surface uPA generation assay, qHTS; active = well fitted inhibition curve with a large enough effect; inconclusive = small, poorly fitted or top-dose-only effect; inactive = no such curve, though single readings can be large or run the other way; tested in mouse RAW 264.7 cells; note: nearly all actives have a fitted effect of over 55% in size
Numbers stand for hits; . = inactive; ? = inconclusive; / = no result given; [ ] = another dose, or the depositor's remark. In the library only some 19% were active in any assay of this set; here they are far more common. Unless noted, calls come from the whole dose curve; as a rule, active = well fitted curve in the direction sought with a large enough effect; inconclusive = small, poorly fitted or top-dose-only effect, or another doubt; inactive = no such curve, though single readings can be large; an effect the other way counts as inactive or inconclusive.

SMILES | HT1080-NT tox | TDP1 cell CPT | DT40 TDP1 no CPT | HT1080 IDH1KD tx | IL-1B inflam inh | uPA generation
O=C(CC(c1ccccc1)c1ccccc1O)NCCc1ccccc1 (configuration not stated) | . | . | ? | . | -51 | .
N=c1c2c(n(Cc3ccc(Cl)c(Cl)c3)c3c1CCC3)CCCC2 | 23.1µM | 2.91µM | 2.59µM | 18.4µM | -72.3 | .
CC(=O)NC(CC(=O)NCCc1ccccc1)c1ccccc1 (configuration not stated) | . | . | . | . | . | .
CCN(CC)S(=O)(=O)c1ccc(-n2cnc3cc(C)c(C)cc32)nc1 | . | ? | ? | . | . | .
CCC(=O)N1CCc2cc(S(=O)(=O)NC(Cc3ccccc3)C(=O)Nc3ccc(C)cc3)ccc21 (configuration not stated) | / | 16µM | ? | / | / | /
COc1ccccc1NC(=O)N(C)C[C@H]1OCc2cnnn2CCCC(=O)N([C@H](C)CO)C[C@@H]1C | . | . | . | . | . | /
Cc1cccc2c1N(CCCOc1ccccc1)C(=O)C2=O | . | 9.2µM | 16.4µM | . | . | .
COCC1CCN(C(=O)C2CCN(c3nc(-c4ccccc4)nc4c3CCC4)CC2)C1 (configuration not stated) | . | ? | ? | . | ? | .
CCOC(=O)c1cccc2c1-c1ccccc1/C2=N/O | ? | . | . | ? | -54.0 | .
COc1cc(SC)ccc1C(=O)N1CCN(S(=O)(=O)/C=C/c2ccccc2)CC1 | . | ? | . | . | . | .
COc1ccc(CC(=O)Nc2c(C(=O)Nc3ccc(F)cc3)oc3ccccc23)cc1OC | / | 12µM | 21µM | / | / | /
CCc1ccccc1NC(=O)C1=C(C)C(=O)OC12CCCCCC2 | / | ? | . | / | / | /
O=C(N=Nc1c(O)[nH]c2ccccc12)c1ccccc1NS(=O)(=O)c1cccs1 | . | 16µM | . | ? | . | .
O=C(Nc1cccc(-c2nc3ncccc3o2)c1)c1ccccc1 | . | ? | 12µM | . | . | .
COc1ccc(N2CCC(CNC(=S)Nc3c(C)cc(C)cc3C)C2)cc1 (configuration not stated) | . | ? | ? | . | . | .
COc1cc2c(cc1OC)C(c1ccccc1)N(C(=O)CSCC(=O)O)CC2 (configuration not stated) | . | . | . | . | . | .
Nc1ccn([C@@H]2O[C@H](C(=O)N[C@H](CO)Cc3ccccc3)[C@@H](O)[C@H]2O)c(=O)n1 | . | . | . | . | . | /
Cn1c(-c2ccccc2)c(Sc2ccccc2)c2cc(-c3ccc4[nH]ccc4c3)ccc21 | . | ? | . | . | . | /
COc1cccc(C=NNC(=O)C(C)SC(C)C(=O)NN=Cc2cccc(OC)c2)c1 (configuration not stated) | . | . | ? | . | . | .
CC(=O)Nc1cccc(-c2csc(Nc3ccccn3)n2)c1 | ? | ? | ? | . | . | .
CCc1ccccc1NC(=O)Nc1cc(C(=O)NCc2ccc(OC)cc2)ccc1N1CCCC1 | / | 12µM | 9.2µM | / | / | /
C#CCOc1c(Br)cc(/C=N/O)cc1OCC | . | . | 29.1µM | . | . | .
Cc1cccc(C)c1NC(=O)C1(C)CN(S(C)(=O)=O)CC(=O)N1Cc1ccc2c(c1)OCO2 (configuration not stated) | . | . | . | . | . | /
Fc1ccc2c(c1)C(c1ccncc1)=NNC(c1ccc(Cl)cc1)=N2 | . | ? | . | . | -67 | /
Cc1cc(N=Cc2c(O)n(-c3cccc(C(F)(F)F)c3)c(=O)c3ccccc23)no1 | . | 18.4µM | 23.1µM | . | . | .
SMILES | HT1080-NT tox | TDP1 cell CPT | DT40 TDP1 no CPT | HT1080 IDH1KD tx | IL-1B inflam inh | uPA generation
C[C@@H]1CN([C@H](C)CO)C(=O)CCCn2nncc2CO[C@H]1CN(C)Cc1cccc(O)c1 | . | . | . | . | . | /
COc1cc(C2C(=O)N(C3CCCCC3)CC(=O)N2CCC2=CCCCC2)ccc1OC(C)C (configuration not stated) | / | . | . | / | / | /
O=C(NCCc1ccccc1Cl)c1ccc(Cn2c(=O)c3cccn3c3cccnc32)cc1 | / | 10.3µM | 10.3µM | / | / | /
CC(C)(C)CC(=O)Nc1ccc(Nc2ccccc2)cc1 | . | . | . | . | -61.7 | .
CCc1ccc2oc(C(=O)NCc3ccncc3)c(C)c2c1 | . | 18µM | 15µM | . | -66 | .
OCc1cnc(SCc2ccccc2)n1Cc1ccccc1 | . | ? | 16.4µM | . | . | .
COCCNc1nc(NCc2cccs2)nc2ccsc12 | . | ? | 26µM | . | -90 | /
O=C(Cc1nc2ccccc2[nH]c1=O)c1ccccc1 | . | . | . | . | -72 | .
Cc1ccc(NC(=O)c2cc(S(=O)(=O)N3CCCCCC3)ccc2F)cc1F | / | 8.2µM | ? | / | / | /
O=C(NN=Cc1ccc(Cl)cc1Cl)C1CC1 | . | . | . | ? | . | .
CCC1(O)CC2CN(CCc3c([nH]c4ccccc34)C(C(=O)OC)(c3cc4c(cc3OC)N(C=O)C3C(O)(C(=O)OC)C(OC(C)=O)C5(CC)C=CCN6CCC43C65)C2)C1 (configuration not stated) | 0.0058µM | 0.092µM | 0.146µM | ? | . | .
CCC(=O)OCC(=O)C1(OC(=O)CC)C(C)CC2C3C(Cl)CC4=CC(=O)C=C[C@@]4(C)C3C(O)C[C@@]21C (some centres not stated) | / | . | . | / | / | /
CCOC(=O)CCC1(C(=O)OC)C(=O)CCCCCC=C1C(=O)OC (configuration not stated) | . | . | . | . | -51 | /
C#CCNC(=O)C1CCN(c2cc(C)nc(-c3ccccc3)n2)CC1 | . | . | . | . | . | .
O=c1[nH]c(CSc2nnc(COc3ccccc3)n2-c2ccccc2)nc2ccccc12 | ? | . | . | ? | . | .
C[C@@H]1CN(Cc2ccc3c(c2)CN(Cc2cccc4cccnc24)CCO3)C[C@H](C)O1 | / | .[9.04 µM] | ? | / | / | /
CCc1ccc(OCC2c3cc(OC)c(OC)cc3CCN2C(=O)COc2ccccc2)cc1 (configuration not stated) | / | ? | 16.4µM | / | / | /
CCCCn1c(SCC(=O)NNC(=O)c2ccco2)nnc1-c1ccco1 | . | . | . | . | . | .
CCC(C)NC(=O)CC(NS(=O)(=O)c1ccc(NC(C)=O)cc1)C(C)C (configuration not stated) | . | . | . | . | . | .
COCCCNC(=O)/C(C#N)=C/c1cccc(NC(=O)c2ccccc2Cl)c1 | ? | 2.6µM | 2.6µM | 15µM | -103 | .
COC(=O)C[C@@H]1C=C[C@@H](NC(=O)NC2CCCC2)[C@@H](CO)O1 | . | . | . | . | . | /
CCCN1C(=O)c2[nH]nc(-c3ccccc3O)c2C1c1ccc(OCc2ccccc2)c(OC)c1 (configuration not stated) | / | 16.4µM | 16.4µM | / | / | /
Cc1ccccc1NC(=O)c1ccc2c(c1)c(C)c(C)n2Cc1ccccc1 | / | 7.31µM | 4.11µM | / | / | /
COc1cccc(N=C(N)N=C(N)N)c1 | . | . | . | . | . | .
